# Source: PubChem (The Scripps Research Institute Molecular Screening Center)
# DAX1 inh-1 = DAX1 (NR0B1) inhibitors on StAR promoter, primary screen, cell-based, luminescence, SF-1 (NR5A1), full-length DAX-1 | HEK293T StAR-luciferase reporter, SF-1/DAX-1 repression relief | inhibition, % at 6.8 µM | 370,000 tested, 1.1% active | AID 652010, 2013;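 active = inhibition above the mean over all tested compounds plus 3 SD, cut at about 3.6% in these data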;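 also: 0% = DAX-1 cells with DMSO and 100% = cells lacking DAX-1 with DMSO; higher inhibition means more luminescence from relief of DAX-1 repression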
# hgDAF12 agonist = H. glycines DAF-12 receptor agonists, primary screen, cell-based, luminescence, HEK293, GAL4 fusion, UAS-luciferase | activation, % at 6.8 µM | Nuclear hormone receptor DAF-12 (Heterodera glycines), GAL4 fusion | HEK293 GAL4-hgDAF12 UAS-luciferase reporter, agonist luminescence; normalized to butyrate control | AID 687014, 2013 | 370,000 tested, 1.8% active;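 active = activation above a cutoff set at the mean of all screened compounds plus 3 SD, cut at about 10% in these data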;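 also: 0% = DMSO wells and 100% = sodium butyrate wells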
# Wee1 degr inh = Wee1 degradation inhibitors, primary screen, cell-based, HeLa, Wee1K328M-luciferase, luminescence | 220,000 tested, 1.2% active | Wee1-like protein kinase (Homo sapiens), P30291 | reporter increase, % at 5 µM | HeLa Luc-Wee1K328M stability; 100% = proteasome inhibitor MG132 effect;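 active = activation above the mean of all tested compounds plus 3 SD, set per screening run, cut at about 8.8% in these data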;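 also: cells exposed to compound for 20 h before luminescence read; 0% = DMSO alone and 100% = MG132 at 30 µM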
# hcDAF12 agonist = H. contortus DAF-12 nuclear receptor activators, primary screen, cell-based, luminescence, HEK293, lit1-tk-luc reporter | HEK293 hcDAF-12 lit1-tk-luc reporter; 0% DMSO, 100% Δ7-dafachronic acid | activation, % at 6.8 µM | 370,000 tested, 1.4% active;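 active = activation above the mean of all tested compounds plus 3 SD, cut at about 5.5% in these data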;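 also: 100% = response to 3 µM Δ7-dafachronic acid high control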
# ssDAF-12 act = S. stercoralis DAF-12 nuclear receptor activators, primary screen, cell-based, luminescence, HEK293, GRIP1 co-expression, lit1-tk-luc; HEK293 ssDAF-12/GRIP1 lit1-tk-luc reporter; % of 3 µM dafachronic acid response; activation, % at 6.8 µM; 370,000 tested, 1% active; AID 652126, 2013;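 active = activation above the mean over all tested compounds plus 3 SD, cut at about 0.9% in these data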;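 also: 0% = DMSO-only wells and 100% = 3 µM delta7-dafachronic acid wells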
# DAX1 inh-2 = DAX1 (NR0B1) inhibitors, primary screen, cell-based, HEK293, Gal4-DAX1, luciferase luminescence | HEK293 Gal4-DAX1 luciferase reporter | AID 504766, 2011 | inhibition, % at 6.75 µM | 340,000 tested, 0.99% active;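 active = inhibition above the mean over all tested compounds plus 3 SD, cut at about 4.2% in these data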;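 also: 0% = DAX1-transfected cells with DMSO and 100% = empty-vector control cells with DMSO; inhibition shows as a rise in luminescence from relieved DAX1 repression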
# Numbers without * were called inactive; x = no result shown. Compounds with a hit are over-represented: about 4.6% of the library has one in this group of screens.
SMILES,DAX1 inh-1,hgDAF12 agonist,Wee1 degr inh,hcDAF12 agonist,ssDAF-12 act,DAX1 inh-2
NC(=O)c1ccc(NC(=O)c2cnc3ccccc3n2)cc1,0.4,6.2,2.4,5.1,-0.1,2.5
COC(=O)c1cccc2c1NC(=O)C2=O,-0.3,-0.1,-3.6,0.9,-0.9,8.0*
CCN(C(=O)COC(=O)c1cc(-c2ccccc2)nn1-c1ccccc1)C1CCS(=O)(=O)C1 (centres undefined),-0.4,-0.8,10.0*,-1.0,-1.9,-0.1
O=C(CCc1ccccc1)NNC(=O)c1ccccc1Br,-0.7,-4.2,-3.3,-1.9,-1.1,5.0*
Cc1ccc(NC(=O)Cc2ccc(-c3ccccc3)cc2)nc1,-0.5,2.3,x,3.2,-1.6,0.9
O=C(Nc1ccccc1[N+](=O)[O-])C1COc2ccccc2O1 (centres undefined),1.8,6.9,x,5.3,0.5,8.7*
O=C(NCCCN1CCOCC1)c1ccc(Br)s1,0.5,1.7,0.2,2.2,-1.4,2.6
CCn1cc(CN2CCN(Cc3ccc(C)o3)C(CCO)C2)c2ccccc21 (centres undefined),-0.4,3.4,-0.3,5.6*,0.3,0.6
Cc1nc(-c2ccccc2OC(F)(F)F)[nH]c(=O)c1Cl,-0.2,0.2,9.2*,-1.5,-2.2,2.6
CCOc1ccccc1N1CCN(CC(=O)Nc2ccnn2C2CCCC2)CC1,-2.6,-5.2,x,-2.9,-1.7,-1.5
COc1ccc(OC)c(S(=O)(=O)N2CCN(C(=O)c3cc(C4CC4)nn3-c3ccccc3)CC2)c1,1.1,-2.1,x,-1.0,-1.4,-0.8
COc1ccc(-c2ccc3sc4ccccc4c(=O)c3c2)cn1,0.6,10.5*,x,1.9,-0.6,2.1
Oc1ccc(-c2[nH]ncc2-c2ccc(Cl)cc2)c(O)c1,0.1,-1.7,0.4,0.5,-2.0,1.1
O=C(COC(=O)CNC(=O)c1ccc(Cl)cc1Cl)NC1CCCCCCC1,2.4,1.9,x,0.2,-0.5,-0.1
CCCc1c(C(=O)NNc2ccccc2OC)cnn1-c1ccccc1,0.0,1.6,-0.1,-1.3,-1.4,-0.2
O=C(CN1C(=O)c2ccccc2C1=O)Nc1ccc(Cl)cn1,1.1,-1.8,10.2*,2.0,-0.4,-0.5
Cc1ccc(O)c(NC(=O)c2cc(-c3ccccc3)on2)c1,1.4,2.5,x,3.2,-1.1,4.9*
C=CCNc1ncnc2sc(SC)nc12,0.4,0.6,10.3*,-1.2,-0.9,0.8
COC(=O)[C@H](CC(C)C)NS(=O)(=O)c1ccc(F)cc1Br,-0.1,-2.1,x,-0.9,-0.7,-0.7
CCOn1c(=O)c(-c2cccs2)[n+]([O-])c2ccccc21,-0.9,0.1,-2.2,0.9,-1.1,5.2*
O=C(Nc1ccc(Oc2ccccc2)nc1)C1CCCCN1Cc1ccc(O)cc1 (centres undefined),3.9*,4.9,x,2.6,-0.1,1.1
O=C(OCC#CCSc1nnc(-c2ccc(Br)cc2)o1)c1cccs1,0.1,1.2,1.7,1.4,1.0*,0.1
Fc1ccc(-c2nnc(-c3ccc(Cl)cc3)o2)cc1,1.8,7.8,-0.9,1.6,-0.3,1.2
CNC(=S)Nc1ccc(OC)c(OC)c1,1.0,-2.2,0.6,-0.6,-1.1,0.7
COc1cc2c(Cc3ccccc3)cncc2cc1O,-3.2,-2.3,x,-1.7,-2.0,-3.4
CCN1C(=O)[C@H]2[C@@H](c3ccc(-c4ccccc4)cc3)N3CCCC[C@@]3(C(=O)OC)[C@H]2C1=O,0.5,-2.0,x,0.3,-1.2,-0.2
COc1ccc(-c2cc3nc[nH]c(=O)c3s2)cc1,1.2,10.6*,0.4,0.7,-0.2,-1.3
